In PubChem BioAssay AID2279 (Southern Research Specialized Biocontainment Screening …, 2010) one finds outcome data, which are given here for 34 compounds.

The structures appear in SMILES notation. Results with a measured potency or affinity are listed apart. Activity calls are given as the source filed them. No rule for the calls is given here.

The test is described as follows: HIV-1 Env-mediated cell fusion inhibitors, dose response, CCR5-tropic Env (AID 2279). To be noted: CCR5-tropic HIV-1 Env, reporter read-out; series mostly up to 50 µM.
Take `CCOc1cc(/C=C2\SC(=S)N(C(C(=O)O)c3ccccc3)C2=O)ccc1O` (centres undefined): the outcome was inactive.
For the compound `CC(C)COc1ccc(-c2nn(-c3ccccc3)cc2/C=C2/SC(=S)N(CC(=O)O)C2=O)cc1`, the result was inactive.
As to `O=C(O)c1ccc(-c2ccc(/C=C3\NC(=O)N(Cc4ccc(Cl)cc4)C3=O)o2)cc1Cl`, the outcome was inactive.
In the case of `Cc1ccc(-n2cccc2/C=C2/C(=N)N3C(=NC2=O)SN=C3S(C)(=O)=O)cc1Cl` it was “inactive”; in that of `CCOc1cc(/C=C2/C(=N)N3C(=NC2=O)SN=C3S(C)(=O)=O)ccc1OS(=O)(=O)c1ccccc1`, “inactive”.
`O=C(O)CN1C(=O)/C(=C\c2cccc(OCc3ccc(Cl)cc3Cl)c2)SC1=S`: the result was inactive.
Take `CC1=C(C#N)C(=O)NC(=O)/C1=C\c1ccc(-c2cc(C)c(C)cc2[N+](=O)[O-])o1`: the result was inactive.
Take `N#Cc1c(-c2ccccc2)nc(SCC(=O)N2c3ccccc3Sc3ccccc32)[nH]c1=O`: the result was inactive.
Next, `O=C(Nc1cccc(C(F)(F)F)c1)c1cccc(NS(=O)(=O)c2ccc(O)c(C(=O)O)c2)c1`: “inactive”.
In the case of `O=C(NC(=S)Nc1ccccc1C(=O)O)c1ccc(-c2ccc(Br)cc2)o1` it was “inactive”; in that of `CSc1nc(SCC(=O)O)c2sc3nc(-c4ccccc4)c4c(c3c2n1)CCC4`, “inactive”.
In the case of `O=C1NC(=Nc2ccccc2Cl)S/C1=C\c1cccc([N+](=O)[O-])c1O` it was “inactive”.
On to `C=CCOc1ccc(C(c2c(C(=O)O)[nH]c3ccccc23)c2c(C(=O)O)[nH]c3ccccc23)cc1`, for which the result was inactive.
Next, `Cc1ccc(F)c(NC(=O)/C(C#N)=C(\O)c2ccc(C(C)(C)C)cc2)c1`: “inactive”; `COc1ccc(/C=N/NC(=O)c2[nH]c3ccc(Br)cc3c2-c2ccccc2)c(C(=O)O)c1OC`: “inactive”; `COc1cc(/C=C(\C#N)c2nc3ccc(C)cc3[nH]2)cc([N+](=O)[O-])c1O`: “inactive”.
In the case of `COc1ccc(NC(=O)c2c[nH]n3c(=O)cc(C4CCN(C(=O)OC(C)(C)C)CC4)nc23)cc1Cl` it was “inactive”; in that of `CSc1ccc(C(c2c(C(=O)O)[nH]c3ccccc23)c2c(C(=O)O)[nH]c3ccccc23)cc1`, “inactive”.
With `N#Cc1c(-c2ccccc2)nc(SCc2cccc(Cl)c2)[nH]c1=O`, the outcome was inactive.
In the case of `O=C(O)CN1C(=O)/C(=C\c2ccccc2OCc2ccc(Cl)cc2Cl)SC1=S` it was “inactive”; in that of `Cc1ccc(S(=O)(=O)Oc2ccc(/C=C3/C(=N)N4C(=NC3=O)SN=C4S(C)(=O)=O)cc2)cc1`, “inactive”; in that of `N#Cc1c(-c2ccccc2)nc(SCC(=O)Nc2ccc(OC(F)(F)Cl)cc2)[nH]c1=O`, “inactive”.
On to `O=C(NCc1ccccc1)c1ccc2c(=O)[nH]c3c(C(=O)NCC4CCCO4)sc(=S)n3c2c1` (centres undefined), for which the outcome was inactive.
In the case of `COc1cc(/C=C2/C(=O)NN(c3ccc(C)c(Cl)c3)C2=O)cc([N+](=O)[O-])c1O` it was “inactive”; in that of `CCc1nnc(NS(=O)(=O)c2ccc(NC(=O)/C=C/c3ccccc3Cl)cc2)s1`, “inactive”.
Next, `CC(/C=C1\SC(=S)N(c2ccc(C(=O)O)cc2)C1=O)=C\c1ccccc1`: “inactive”.
Take `O=[N+]([O-])c1cc(Cl)cc(/C=N/NC(=S)Nc2ccc(S(=O)(=O)N3CCOCC3)cc2)c1O`: the result was inactive.
Consider `COc1cc(/C=C2\S/C(=N/S(=O)(=O)c3ccc(C)cc3)NC2=O)c([N+](=O)[O-])cc1OC`, for which the result was inactive.
In the case of `O=C(Nc1ccc(C(=O)O)cc1)/C(=C\C=C\c1ccccc1)NC(=O)c1cccc(Br)c1` it was “inactive”.
As for `O=C(O)c1[nH]c2ccccc2c1C(c1c(F)cccc1Cl)c1c(C(=O)O)[nH]c2ccccc12`, the result was inactive.
Next, `COc1cc(/C=C2\C(=N)N3N=C(S(C)(=O)=O)SC3=NC2=O)ccc1OS(=O)(=O)c1ccccc1`: “inactive”; `O=C(O)CN1C(=O)/C(=C\c2cc(Br)ccc2OCc2ccc(Cl)cc2)SC1=S`: “inactive”; `CC(C)S(=O)(=O)C1=NSC2=NC(=O)/C(=C\c3ccc(-c4cccc(C(=O)O)c4)o3)C(=N)N21`: “inactive”.
As for `O=C(O)CSCC(=O)N(Cc1ccccc1)c1nc(-c2ccccc2)c(-c2ccccc2)s1`, the outcome was inactive.
